Data on 29 compounds can be found in PubChem BioAssay (NCI).

Values joined by “and” are separate entries in the source; they are usually repeats but may differ in a detail not shown here. Identical values can stand only once. Compounds without any hit were thinned out: in the full panel of roughly 83,000, 20% have a hit.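 Single-dose data. Exposure time 48 hours. Values below 10 considered active.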 Active and inactive are the calls of the source.

For this assay, the system named is HL-60(TB) leukemia. The experiment in a line: NCI-60 one-dose screen, 48 h (100 = growth as untreated, 0 = no growth, -100 = all killed). As to conditions: 10 µM unless noted.
`Cc1ccc(C2=Nc3c(N)ncnc3NC(c3cccc(Nc4ccnc5cc(C(F)(F)F)ccc45)c3)C2)cc1` (centres undefined): the growth is 0.514% (active).
Then `COC(=O)[C@H](Cc1ccccc1)NC(=O)[C@@H](OC)[C@@H]1Cc2cc3cc(OC4CC(OC5CC(O)C(O)C(C)O5)C(O)C(C)O4)c(C)c(O)c3c(O)c2C(=O)[C@H]1OC1CC(OC2CC(OC3CC(C)(O)C(O)C(C)O3)C(O)C(C)O2)C(O)C(C)O1` (some centres undefined), with -9.07% (active); and `COc1ccc(/C=C(\C#N)c2ccccc2)cc1`, with 95.8% (inactive); and `COc1ccc(-n2ncn(CCCCCCn3cnn(-c4ccc(OC)cc4)c3=O)c2=O)cc1`, with 86.7% (inactive).
Regarding `NC1=NC(c2ccccc2)N=C(Nc2ccccc2)N1` (centres undefined), the growth was 95.7% (inactive) and 111% (inactive).
Then `C#Cc1nc2ccccc2c(=O)[nH]1`, with -42.4% (active); and `Fc1c[c-]c(-c2ccccn2)c(F)c1.Fc1c[c-]c(-c2ccccn2)c(F)c1.[Cl][Pt+].[Cl][Pt+].c1ccc([PH+](C[PH+](c2ccccc2)c2ccccc2)c2ccccc2)cc1`, with 6.62% (active); and `CC1CCCC(=O)O1` (centres undefined), with 102% (inactive) and 119% (inactive).
Then `C[C@@H]1CCC[C@H]1CC(N)C(=O)O` (some centres undefined), with 112% (inactive); and `COc1ccccc1CNCCCN1C(=O)c2ccc3c4c(ccc(c24)C1=O)C(=O)N(CCCNCc1ccccc1OC)C3=O`, with -67.5% (active); and `Cc1cc2c(O)c(-c3cccc(Cl)c3)c3sc(=O)oc3c2cc1C`, with 23.2% (inactive).
Turning to `NC(=Nc1ccc(N)cc1)C(N)=Nc1ccc(N)cc1`, the growth was 59.6% (inactive).
Then `O=C1OCC2=C1C(c1cccc(Cl)c1)c1cc3c(cc1N2CCO)OCCO3` (centres undefined), with -20% (active); and `CC(C)C(NC(=O)CN)C(=O)O` (centres undefined), with 94.9% (inactive) and 98.7% (inactive).
Consider `C=CC[Se]C(=O)Cc1c(C)n(C(=O)c2ccc(Cl)cc2)c2ccc(OC)cc12`, for which the growth was -53.3% (active).
Then `O=c1c2cccc3c(Nc4ccc(F)cc4)ccc(c32)c2nc3ccccc3n12`, with 124% (inactive); and `O=c1[nH]c2ccccc2cc1-c1nc2ccc(Cl)cc2[nH]1`, with -26.1% (active); and `CC(=O)c1ccc(N2C(=O)c3ccc(Oc4ccccc4)cc3C2=O)cc1`, with 105% (inactive).
Next, `CCCC1CCC(=C2C(=O)CCC2=O)O1` (centres undefined): 148% (inactive) and 153% (inactive); `O=C(O)CC1Sc2ccccc2NC1=O` (centres undefined): 115% (inactive).
Turning to `COc1ccc2nc(NC(=O)CSc3nnc4n3S(=O)(=O)c3ccccc3N4c3ccccc3)sc2c1`, the growth is -83.2% (active).
Next, `COc1ccc(C)cc1NC(=O)SC(C)C`: 94.7% [100 µM] (inactive); `O=C1CC(=O)N(C(=O)c2nn(-c3ccc(Cl)cc3)cc2O)N1`: 4.53% (active); `ClCC(Cl)[C@@H]1CC2C=CC1C2` (some centres undefined): 104% (inactive).
For the compound `COC(=O)c1ccc(=O)c2nc3/c(=C/O)c(O)cc(=O)c3[nH]c12`, the growth is 0.308% (active).
Take `O=C(OCc1ncc(-c2ccc(C(F)(F)F)cc2)c(NC2CCCCCC2)n1)c1c(F)c(F)c(F)c(F)c1F`: the growth is 27.5% (inactive).
Then `O=C(/C=C/c1cccc(Cl)c1)OCc1ccc2cc1OCC#C/C=C\C#CCO2`, with 81.8% (inactive).
Then `Cc1[nH]nc2c(=S)[nH]c(=O)[nH]c12`, with 89.2% (inactive).
Then `CC1=C(C(=O)OC(C)C)C(c2ccc3c(c2)OCO3)NC(=S)N1` (centres undefined), with 105% (inactive).
